Hits are enriched below; roughly 19% of the tested compounds scored in any of these assays.
TDP1 cell CPT: growth inhibition of DT40 Tdp1-/-;hTDP1 cells with camptothecin (screen for TDP1 inhibitors) | chicken DT40 Tdp1-/-;hTDP1 cells + 20 nM CPT, ATP luminescence, 48 h | Potency, µM (highest dose often 46.2 µM), for inactives: top-dose activity change, negative = growth inhibition, usual class: inhibitors | 12% of 420,000 active | AID 686979; also: nearly all actives have a fitted effect of over 55% in size
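Chicken DT40 Tdp1-/- cells complemented with human TDP1, 400 cells/well, exposed to compounds plus 20 nM camptothecin for at least 48 h at 37 C; viability read as ATP content by CellTiter-Glo luminescence.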
DT40 TDP1 no CPT: qHTS for Inhibitors of human tyrosyl-DNA phosphodiesterase 1 (TDP1): qHTS in cells in absence of CPT; DT40 Tdp1-/- hTDP1 cells, no CPT, ATP luminescence, 48 h; Potency, µM (titrated, usually from 46.2 µM), for the others: top-dose activity change, negative = growth inhibition, usual class: inhibitors; 15% of 420,000 active; AID 686978, 2013; also: nearly all actives have a fitted effect of over 55% in size
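No-CPT arm: Tdp1-/-;hTDP1 DT40 cells (400/well) plus compounds, incubated ≥48 hr at 37 °C. Readout CellTiter-Glo luminescence.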
KB-3-1 cytotox: kills parental KB-3-1 adenocarcinoma cells; KB-3-1 viability, CellTiter-Glo ATP luminescence, 72 h; Potency, µM (top dose mostly 46.1 µM), hits mostly cytotoxic; 1.4% of 400,000 active; AID 1347075; also: nearly all actives have a fitted effect of over 60% in size
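Cytotoxicity measured as CellTiter-Glo luminescence after 72 h at 37 C. Compound titrations were pinned onto drug-naive KB-3-1 parental adenocarcinoma cells grown in DMEM with 10% FBS, and normalized data fitted to concentration-response curves.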
HT1080 IDH1KD tx: HT-1080 IDH1 knockdown cell toxicity (counter line); AID 686971; Potency, µM (titrated, usually from 46.1 µM), for the others: top-dose activity, negative = toxicity, most hits filed as cytotoxic; 2% of 360,000 active; HT-1080 IDH1 knockdown viability, ATP luminescence, 48 h;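 also: 0% = DMSO wells and -100% = cell-free medium wells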
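Assay cells: HT-1080 with IDH1 knockdown, 750 per well, RPMI/5% FBS. Exposure: 48 h at 37 °C following 2 h pre-incubation. Read: CellTiter-Glo luminescence; fitted concentration-response, curve class assigned.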
KB-V1 MDR tox: KB-V1 MDR subline cytotoxicity; Potency, µM (series often up to 46.1 µM), usual class: cytotoxic; KB-V1 MDR cells viability, CellTiter-Glo, 72 h; 3.4% of 400,000 active; AID 1347076; also: nearly all actives have a fitted effect of over 60% in size
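Drug-selected KB-V1 cells, grown in DMEM lacking phenol red with 10% FBS, receive compound titrations; after three days at 37 degrees C, surviving cell ATP is quantified by CellTiter-Glo luminescence and responses normalized and curve-fitted.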
HT1080-NT tox: kills 2HG-producing HT-1080-NT fibrosarcoma cells; AID 686970; HT-1080-NT fibrosarcoma viability, CellTiter-Glo ATP luminescence, 48 h; Potency, µM (top dose mostly 46.1 µM), for the others: at the highest dose activity, negative = less viability, usual class: cytotoxic; 1.6% of 360,000 active;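 also: NT is the 2HG producing partner of a matched IDH1 knockdown line; 0% = DMSO-treated cells and -100% = media-only wells without cells; nearly all actives have a fitted effect of over 55% in size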
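Fibrosarcoma NT cells, 750 per well in 5% FBS RPMI, were exposed to compound for 48 hours. Viability: CellTiter-Glo luminescence.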
* marks the source's active call; other numbers are inactive results; i = inactive; ? = inconclusive; . = no result given; [ ] = remark or other dose. Calls follow the shape of the dose curve; as a rule, active = well fitted curve in the direction sought with a large enough effect; inconclusive = small, poorly fitted or top-dose-only effect, or another doubt; inactive = no such curve, though single readings can be large; an effect the other way counts as inactive or inconclusive. Unless noted, % is scaled to controls: 0 for no effect and ±100 for the full control effect; potency is read from the fitted curve at half-maximal effect.

SMILES	TDP1 cell CPT	DT40 TDP1 no CPT	KB-3-1 cytotox	HT1080 IDH1KD tx	KB-V1 MDR tox	HT1080-NT tox
CCOc1cccc(-c2cc(C(=O)Nc3ccon3)c3ccccc3n2)c1	?	9.2µM*	i	-23%	16µM*	-10%
COC(=O)c1cc(-c2ccc(S(=O)(=O)N3CCCC3)cc2)c(C(F)(F)F)s1	10%	?	i	-20%	i	-12%
Cc1cc(S(=O)(=O)Nc2ccc3oc4c(c3c2)CCCC4)ccc1Cl	21µM*	23µM*	i	.	i	.
O=C(Nc1ccccn1)C1CCCN(c2ncnc3c2nc2n3CCCCC2)C1 (stereo not drawn)	?	15µM*	i	-12%	i	0%
Cc1oc2cc3oc(=O)c(CCC(=O)NCCN4CCOCC4)c(C)c3cc2c1C	21µM*	?	i	6%	i	0%
CC(C)CCNc1nc(Nc2ccccc2)c2cnn(C)c2n1	23µM*	23µM*	.	.	.	.
COc1cccc(NC(=O)Nc2nnc(N3C(C)CCCC3C)s2)c1 (stereo not drawn)	?	18µM*	i	11%	i	3%
COc1cc2c(cc1NC(=O)COc1ccc3ccccc3c1)oc1ccccc12	?	?	i	5%	i	5%
COc1ccc(-c2noc(CCC(=O)Nc3cc(OC)ccc3OC)n2)cc1	-25%	21µM*	i	-19%	i	-10%
Cc1cccc(OCCCCn2c(C3CC(=O)N(c4ccc(C)cc4C)C3)nc3ccccc32)c1 (stereo not drawn)	?	?	i	.	?	.
COC(=O)C1=CN(c2ccc(OC)cc2)C=C(C(=O)OC)C1c1cccc(F)c1	8%	-10%	i	13%	i	7%
COC1=C(c2ccccc2)C(=O)c2ccccc2C1=O	23µM*	16µM*	i	26µM*	?	-13%
CC(C)n1cc(/C=C/c2cc[n+](C)cc2)c2ccccc21	0.52µM*	0.52µM*	1.3µM*	9.2µM*	i	?
Cc1c(Cl)cccc1N/C(=N/S(=O)(=O)c1cccs1)c1ccccc1	-19%	?	?	-15%	?	-24%
O=C(Nc1cc(Cl)ccc1O)c1cc2n(n1)C(C(F)(F)F)CC(c1ccc3c(c1)OCO3)N2 (stereo not drawn)	23µM*	16µM*	i	-13%[9.24 µM]	?	-23%
CC(C)(C)c1ccc(COC(=O)Nc2ccc(F)cc2)cc1	-13%	-18%	i	1%	i	9%
O=C1NCCN1CCNc1nc(NCC2CC2)nc2cc(-c3ccccc3)sc12	?	21µM*	i	?	i	?
COc1ccc(CCN(C(=S)Nc2ccccc2)C2CC(=O)N(c3ccccc3)C2=O)cc1 (stereo not drawn)	?	?	i	-5%	i	-3%
O=C(NCCc1ccccc1)C1CCCN(c2ncnc3c2nc2n3CCCCC2)C1 (stereo not drawn)	?	?	?	-1%	i	-1%
COCCN(C(=O)c1ccccc1F)c1nc(-c2ccc(OC)cc2)cs1	-3%	?	i	-16%	i	-20%
C[C@@H](O[C@H]1OCCN(Cc2n[nH]c(=O)[nH]2)[C@H]1c1ccc(F)cc1)c1cc(C(F)(F)F)cc(C(F)(F)F)c1	19µM*	21µM*	.	.	.	.
O=C(CN1C(=O)S/C(=C/C=C/c2ccccc2)C1=O)Nc1ccc(C(=O)O)cc1	0%	-21%	i	1%	i	7%
O=C(Nc1ccccc1)c1cc([N+](=O)[O-])ccc1N1CCCCC1	?	?	i	-28%	i	-9%
O=C(NNC(=S)Nc1ccc(Cl)cc1)c1ccccc1OC(F)F	?	23µM*	18µM*	?	3.3µM*	?
Clc1ccc2nc(N3CCNCC3)nc(-c3ccccc3)c2c1	18µM*	9.2µM*	?	20%	18µM*	-10%
SMILES	TDP1 cell CPT	DT40 TDP1 no CPT	KB-3-1 cytotox	HT1080 IDH1KD tx	KB-V1 MDR tox	HT1080-NT tox
COc1ccc(NC(=O)c2cc3c(s2)CCC(C)C3)cc1S(=O)(=O)N1CCOCC1 (stereo not drawn)	?	21µM*	i	-26%	3.7µM*	-14%
COc1ccc(-c2c(C#Cc3ccsc3)c3cc(-c4ccc(OC)c(F)c4)ccc3n2C)cc1	?	?	i	7%	i	4%
COc1ccc(-c2csc(N(CCCN(C)C)C(=O)c3ccccc3Cl)n2)cc1	?	?	16µM*	18µM*	?	21µM*
COc1cc(NC(=O)COC(=O)C=C(C)C)c(C)cc1[N+](=O)[O-]	3%	-4%	i	1%	i	2%
COc1ccccc1CNC(=O)C(CCSC)NC(=O)C1CCC(C)CC1 (stereo not drawn)	8%	-13%	i	1%	4.1µM*	-3%
Cc1nc(-c2cccnc2)sc1CCNS(=O)(=O)c1ccc(F)cc1	.	.	i	.	?	.
Cc1c(/C=N/NC(=O)c2cccnc2)c2ccccc2n1Cc1ccccc1	12µM*	7.3µM*	?	?	i	?
CN(C)C(=O)CCc1ccc2c3c([nH]c2c1)[C@]1(C)[C@@H](C(=O)N2CCOCC2)C[C@H](CC(=O)NCc2cccc(C(F)(F)F)c2)C(=O)N1CC3	16µM*	?	i	-1%	i	-1%
COc1cc(CN2CC(=O)N(c3ccccc3Cl)C2=S)cc(OC)c1OC	18µM*	?	i	-20%	?	-6%
CCn1c(C)c2c(C)nnc(C)c2c1C	-22%	-20%	i	1%	i	0%
O=C(Cc1ccccc1)Nc1ccc(-c2nnc(-c3ccco3)o2)cc1	-20%	-7%	i	?	i	?
O=C1NC[C@@H](CCCCN2CCN(Cc3ccccc3)C(=O)C2=O)N(CC2CCCCC2)C1=O	-25%	-14%	i	12%	?	-3%
C/C(=N\OC(=O)c1c(-c2ccccc2Cl)noc1C)c1ccncc1	16%	-4%	i	-5%	i	1%
COc1ccc(-c2noc(N3CCC(C(=O)Nc4ccccc4OC)CC3)n2)cc1	?	?	i	-7%	i	6%
COc1cc(C2NC(=O)CS2)cc(OC)c1OC (stereo not drawn)	4%	-25%	i	18%	i	17%

Screens deposited in PubChem by National Center for Advancing Translational Sciences (NCATS).
